From PubChem BioAssay (Tox21)
Records with an inconclusive call do not appear. Values without a mark were called inactive. Calls of active or inactive are those of the source. Calls come from the whole dose curve; as a rule, active = well fitted inhibition curve with a large enough effect in the repeat runs; inconclusive = weak or mixed curves, or effect the other way; inactive = no such curve, though single readings can be large or run the other way.

These molecules were tested against Nuclear receptor ROR-gamma (Homo sapiens) (UniProt P51449) (assay: qHTS assay to identify small molecule antagonists of the retinoid-related orphan receptor gamma (ROR-gamma) signaling pathway (AID 1159521; note: top concentration of the series differs between compounds; nearly all actives have a fitted effect of over 50% in size)). Conditions: Tet-on RORgamma CHO cells, RORE-luciferase, 16 h; series mostly up to 92.4 µM.
Source text: U.S. Tox21 Program National Center for Advancing Translational Sciences [NCATS] NIH Chemical Genomics Center [NCGC] U.S. Environmental Protection Agency [EPA] National Institutes of Environmental Health Sciences [NIEHS] National Toxicology Program [NTP] U.S. Food and Drug Administration [FDA] Tox21 Assay Overview: Nuclear steroid hormone receptors are involved in many biological processes including inflammatory responses, cell proliferation, and apoptosis. Environmental factors or compounds disrupting these nuclear receptor pathways and gene expression may promote susceptibility to immunotoxicants and autoimmune diseases. One important group of these expression factors are the retinoid-related orphan receptors. To assess compounds that may interfere with the retinoid-related orphan receptor gamma (ROR-gamma) transcription factor, a cell-based luciferase assay was used. The CHO cell-based assay utilizes a TET-inducible ROR expression factor and ROR response element-LUC reporter gene. Reporter gene activity was induced using Doxycycline Hyclate and measured after 16 hr incubation. Tet-on ROR gamma CHO cells were used to screen against the Tox21 10K compound library for ROR gamma antagonists by quantification of decreased reporter gene activity in terms of decreased luminescence.
Tox21 Assay Protocol Summary: Tet-on ROR gamma CHO cells were dispensed at 1,000 cells in 4 uL of culture medium per well into white wall/solid bottom 1536-well plates using a Multidrop Combi (Thermo Scientific, Waltham, MA) dispenser. Following incubation at 37 C and 5% CO2 for 4 hr, 23 nL of compounds dissolved in DMSO, positive controls or DMSO only were transferred by a Pintool station (Kalypsys, San Diego, CA) and after 2 hr incubation at 37 C, one ul of 1 uM (final concentration) of Doxycycline Hyclate was added to all the wells by using a Flying Reagent Dispenser (FRD) (Aurora Discovery, San Diego, CA). After 16 hr incubation at 37 C and 5% CO2, 5 uL of ONE-Glo reagent (Promega Corporation, Madison, WI) was added to each assay plate using FRD. After 30 min incubation at room temperature, luminescence was quantified on a ViewLux plate reader (Perkin Elmer, Waltham, MA).
% is set by controls: 0 for no effect and ±100 for the full control effect.

SMILES	outcome	activity change, negative = inhibition
C1CCN2C[C@@H]3C[C@@H](CN4CCCC[C@@H]34)[C@H]2C1	inactive	–
CCCCC(=O)N(C)C	inactive	–
CC(C)COC(=O)COc1ccc(Cl)cc1Cl	inactive	–
C=CCOc1c(Br)cc(C(C)(C)c2cc(Br)c(OCC=C)c(Br)c2)cc1Br	inactive	–
Nc1cc(C(=O)O)ccc1Cl	inactive	–
C=CCOC(=O)c1ccc(C(=O)OCC=C)c(C(=O)OCC=C)c1	inactive	–
COC(OC)C(C)c1ccccc1 (stereo not given)	inactive	–
Oc1ccccc1Cc1ccccc1O	inactive	–
CCCCCCCCCCCCC	inactive	–
CC(C)COC(=O)CC(C(=O)OCC(C)C)S(=O)(=O)O (stereo not given)	inactive	–
CC(C)c1ccccc1O	inactive	–
O=CN1CCOCC1	inactive	–
NS(=O)(=O)c1ccccc1OC(F)(F)F	inactive	–
CCCCCCCC/C=C\CCCCCCCC(=O)OC[C@@H](O)[C@H]1OC[C@H](O)[C@H]1O	inactive	–
Cc1ccccc1OCC1CO1 (stereo not given)	inactive	–
O=C(Oc1ccccc1C(=O)O)c1ccccc1O	inactive	–
CCCCCC(=O)OCC	inactive	–
C=COCCOCCOC=C	inactive	–
CCN1CN(CC)CN(CC)C1	inactive	–
CCCCCCCCCCCCCCCCCCN(C)C	inactive	–

SMILES	outcome	activity change, negative = inhibition
CCC(=O)c1ccc(O)cc1	inactive	–
COC(/C=C(\C)CCC=C(C)C)OC	inactive	–
C=C[C@@H](C)CCC=C(C)C	inactive	–
NC(=O)NNC(N)=O	inactive	–
Nc1ccc(/C=C/c2ccc(N)cc2S(=O)(=O)O)c(S(=O)(=O)O)c1	–	35.7% [at 0.35 µM]
NC(=O)NC(=O)Cc1ccccc1	inactive	–
O=C1OC(=O)c2cc(Oc3ccc4c(c3)C(=O)OC4=O)ccc21	inactive	–
O=C(O)C(=O)Nc1cccc(-c2nn[nH]n2)c1	inactive	–
CCNC(=O)NCCCOc1cccc(CN2CCCCC2)c1	inactive	–
CO[Si](CCCS)(OC)OC	inactive	–
CCCCCCCCCCC	inactive	–
CCOC(=O)OCC/C(SC(=O)OCC)=C(\C)N(C=O)Cc1cnc(C)nc1N	inactive	–
CCc1nccnc1C	inactive	–
CN=C(NC#N)NCCSCc1csc(N=C(N)N)n1	inactive	–
CC(=O)OC[C@H]1O[C@@H](OC(C)=O)[C@H](OC(C)=O)[C@@H]1OC(C)=O	inactive	–
CC(=O)OC(C)c1ccccc1 (stereo not given)	inactive	–
Cc1ccc(C(=O)C(=O)O)cc1C	inactive	–
CC(C)CCC(=O)CCC(C)C	inactive	–
Cc1cc(O)c2c(c1)C(=O)c1cccc(O)c1C2=O	inactive	–
COc1cc2c(Nc3ccc(Br)cc3F)ncnc2cc1OCC1CCN(C)CC1	inactive	–
